From PubChem
TLR4-MyD88 BLA: blocks binding of human TLR4 to MyD88 | inhibition, % at 8.4 µM | HeLa CL3-4 TLR4/MyD88 BLA complementation, FRET ratio | 200,000 compounds, 0.18% hits | AID 861 | O00206+Q99836; in the data active = inhibition above about 25%;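 note: 0% = vehicle and 100% = reference inhibitor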
NOD2-RIPK2 inh: inhibitors of human NOD2-RIPK2 interaction. O43353. CHO BLA complementation NOD2-RIPK2, CCF4 ratio. inhibition, % at 4.98 µM. 360,000 compounds, 0.38% hits. AID 624267; in the data active = inhibition above about 21%;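 note: 0% = vehicle only and 100% = reference blocker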
Target sequence (O43353 whole entry, looked up): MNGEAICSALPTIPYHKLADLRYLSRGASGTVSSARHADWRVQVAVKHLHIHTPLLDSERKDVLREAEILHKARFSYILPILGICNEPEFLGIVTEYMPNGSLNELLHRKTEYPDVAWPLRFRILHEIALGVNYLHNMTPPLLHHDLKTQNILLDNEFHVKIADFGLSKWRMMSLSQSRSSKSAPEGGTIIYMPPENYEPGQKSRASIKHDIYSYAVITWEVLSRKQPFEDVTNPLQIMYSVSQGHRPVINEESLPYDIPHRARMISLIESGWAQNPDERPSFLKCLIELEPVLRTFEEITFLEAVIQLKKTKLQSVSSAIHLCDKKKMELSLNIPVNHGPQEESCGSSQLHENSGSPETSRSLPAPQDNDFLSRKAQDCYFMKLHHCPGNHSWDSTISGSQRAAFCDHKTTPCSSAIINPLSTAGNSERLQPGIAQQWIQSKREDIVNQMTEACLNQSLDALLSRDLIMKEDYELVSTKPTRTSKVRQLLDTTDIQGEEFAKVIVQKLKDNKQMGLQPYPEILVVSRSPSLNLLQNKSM
TLR9-MyD88 block: TLR9-MyD88 interaction inhibition | Q9NR96+Q99836 | CHO BLA complementation TLR9-MyD88, CCF4 FRET ratio | inhibition, % at 4.98 µM | 340,000 compounds, 0.21% hits | AID 504734;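 active = inhibition above the mean over all tested compounds plus 3 SD, cut at about 21% in these data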;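 note: 0% = DMSO only wells and 100% = clavulanate BLA inhibitor control wells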
ABHD5 PLIN5 PPI: inhibitors of human ABHD5-perilipin-5 interaction; 360,000 compounds, 0.78% hits; Q00G26+Q8WTS1; AID 602281; Split G. princeps luciferase complementation, luminescence, 4 h; inhibition, % at 4 µM;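 active = inhibition above the mean inhibition across every tested compound plus 3 SD, cut at about 22% in these data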;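 note: 0% = DMSO only wells and the 100% control is not disclosed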
ABHD5 PLIN5 conf: confirmation of human ABHD5-PLIN5 interaction inhibitors; shares compounds with ABHD5 PLIN5 PPI; biochemical ABHD5-PLIN5 interaction, luminescence; inhibition, % at 4 µM; 2,200 compounds, 67% hits; AID 651612; in the data active = inhibition above about 23%;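 note: 0% = DMSO vehicle wells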
HNF4 split-luc: active in HNF4 split-luciferase counter-screen for ABHD5-PLIN5 inhibitors; AID 651674; HNF4 dimerization, luminescence, biochemical; shares compounds with ABHD5 PLIN5 PPI; inhibition, % at 4 µM; 2,200 compounds, 77% hits;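 active = mean inhibition across replicate wells exceeding the computed hit threshold, cut at about 13% in these data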;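 note: light from luciferase halves that rejoin when HNF4 fusion proteins dimerize; 0% = DMSO only wells and the 100% control is not given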
Active calls of the source: *. An excerpt weighted towards active compounds, which were near 1.2% of everything screened.

Screening CCCS(=O)(=O)NC(=O)C1(C)CCCN(C(=O)c2cc(OC)ccc2Br)C1 (stereo not drawn) returned NOD2-RIPK2 inh -2 and ABHD5 PLIN5 PPI 0.
Screening CCOc1ccc2nc(NC(=O)CN3C(=O)C4CCCCC4C3=O)sc2c1 (stereo not drawn) returned NOD2-RIPK2 inh -8, TLR9-MyD88 block -4 and ABHD5 PLIN5 PPI 3.
Screening COc1ccc(S(=O)(=O)NNC(=O)Cc2csc(C)n2)cc1[N+](=O)[O-] returned NOD2-RIPK2 inh 1, TLR9-MyD88 block 1 and ABHD5 PLIN5 PPI 10.
COc1ccc(C)cc1NC(=O)C1CCN(C(=O)c2ccc(C(C)(C)C)cc2)CC1 was read as NOD2-RIPK2 inh 7, TLR9-MyD88 block 1 and ABHD5 PLIN5 PPI -8.
Screening O=C(Cc1ccccc1)Nc1ccc(S(=O)(=O)N2CCOCC2)cc1 returned NOD2-RIPK2 inh -4, TLR9-MyD88 block -11 and ABHD5 PLIN5 PPI -18.
For COc1ccc(CCC(=O)NCCS(=O)(=O)N2CCN(c3ccc(OC)cc3)CC2)cc1 the results were NOD2-RIPK2 inh -1, TLR9-MyD88 block -8 and ABHD5 PLIN5 PPI 7.
Screening COc1ccc(CCC(=O)Nc2c(-c3ccc(N(C)C)cc3)[nH][nH]c2=O)cc1 returned NOD2-RIPK2 inh 8, ABHD5 PLIN5 PPI 86*, ABHD5 PLIN5 conf 22 and HNF4 split-luc 79*.
Screening CSc1ccc(CN(C)CC(=O)Nc2ccc(NC(C)=O)cc2)cc1 returned TLR4-MyD88 BLA -20, NOD2-RIPK2 inh -15, TLR9-MyD88 block 7, ABHD5 PLIN5 PPI 102*, ABHD5 PLIN5 conf 6 and HNF4 split-luc 4.
Screening Cc1ccccc1S(=O)Cc1ccc(C(=O)N2CCN(C(=O)c3ccco3)CC2)o1 (stereo not drawn) returned NOD2-RIPK2 inh -5, TLR9-MyD88 block -8, ABHD5 PLIN5 PPI 75*, ABHD5 PLIN5 conf -2 and HNF4 split-luc -3.
For COC(=O)c1ccc2nc(-c3ccco3)c(Cc3cccc(Cl)c3)n2c1 the results were NOD2-RIPK2 inh -8 and ABHD5 PLIN5 PPI 22.
For CC(C)CC(=O)/C(=C/c1ccc(N(C)C)cc1)n1cncn1 the results were NOD2-RIPK2 inh 6, TLR9-MyD88 block 9 and ABHD5 PLIN5 PPI 1.
Cc1ccc(CN(C)C(=O)CCc2nc3sc4c(c3c(=O)[nH]2)CCCC4)o1 was read as NOD2-RIPK2 inh -2, TLR9-MyD88 block -10, ABHD5 PLIN5 PPI 32*, ABHD5 PLIN5 conf 17 and HNF4 split-luc 29*.
For CC(NC(=O)/C=C/c1ccco1)c1nc2ccccc2n1Cc1cccc(Cl)c1 (stereo not drawn) the results were TLR4-MyD88 BLA -12, NOD2-RIPK2 inh -2, TLR9-MyD88 block 3, ABHD5 PLIN5 PPI 26*, ABHD5 PLIN5 conf 37* and HNF4 split-luc 58*.
For O=C(C(=Cc1ccccc1)CN1CCCCC1)c1ccccc1 the results were NOD2-RIPK2 inh 12, TLR9-MyD88 block -2, ABHD5 PLIN5 PPI 47*, ABHD5 PLIN5 conf 77* and HNF4 split-luc 65*.
For CC1=C(C(=O)Nc2ccccn2)C(c2ccc(Cl)cc2Cl)NC(=S)N1 (stereo not drawn) the results were TLR4-MyD88 BLA -10, NOD2-RIPK2 inh -3, TLR9-MyD88 block -4 and ABHD5 PLIN5 PPI 0.
CC1=CC(=O)C=CC1=Nc1ccc(N(C)C)cc1 was read as NOD2-RIPK2 inh -11, ABHD5 PLIN5 PPI 86*, ABHD5 PLIN5 conf 98* and HNF4 split-luc 113*.
CN(C)CCN(Cc1cccs1)c1ccccn1 was read as TLR4-MyD88 BLA -1, NOD2-RIPK2 inh -5, TLR9-MyD88 block 0 and ABHD5 PLIN5 PPI -4.
O=S(=O)(NC1=NCCCCC1)c1ccc2sc(NS(=O)(=O)c3ccc4ccccc4c3)nc2c1 was read as NOD2-RIPK2 inh -7, TLR9-MyD88 block -5, ABHD5 PLIN5 PPI 47*, ABHD5 PLIN5 conf 9 and HNF4 split-luc -35.
Screening CC[C@@H](C)[C@@H]1CN([C@@H](C)CN2CCC[C@H]2CN2C(N)=NC[C@@H]2Cc2ccccc2)C(=N)N1CCc1ccc(Cl)c(Cl)c1 returned NOD2-RIPK2 inh -2, TLR9-MyD88 block -6, ABHD5 PLIN5 PPI 34*, ABHD5 PLIN5 conf 17 and HNF4 split-luc 5.
